This note sets out measurements from PubChem BioAssay AID1626 (SRMLSC, 2009).

Structures are written as SMILES. Several values for one entry are separate records, joined by “and”; a condition that tells them apart may be missing. Equal entries are not always repeated. Among all 220,000 compounds or so, about 2,000 (0.91%) were called active. Another 2% or so got no clear call; they are omitted. Only a sample is shown. Potency and affinity values are given separately. A number with no mark means an inactive call. Cut-off read from the data, not from the text of the source: inconclusive = inhibition above about 80% without an active follow-up result; inactive = below that; test concentration not stated here.

A short description of this experiment: M. tuberculosis H37Rv growth inhibitors, H37Rv strain (AID 1626).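 Note: bacteria incubated seven days before Alamar blue readout; 0% = bacteria only wells and 100% = bacteria with antibiotic wells.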 To be noted: active compounds read high, concentration not given here.
By inhibition is commonly meant the relative decrease from the control value, in per cent. For the molecule `CCN(CC(=O)NCc1ccc(F)cc1)CC(=O)Nc1ccccc1-c1ccccc1`, the inhibition was -6.65%.
As for `C=CCN1C(=O)C(CC(=O)Nc2ccccc2F)S/C1=N\c1nccs1` (stereo not drawn), the inhibition is 6.25%.
With `CCCNC(=O)C(=O)NCCC1=CCCCC1`, the inhibition was -4.88%.
As for `COc1cccc(OC)c1C(=O)Nc1c(C)n(C)n(-c2ccccc2)c1=O`, the inhibition is 0.17%.
To `O=C(COc1ccc(Br)cc1CO)Nc1ccc(F)cc1` belongs 9.43%; to `CCCCN(C)C(=O)C(Cc1ccccc1)NS(=O)(=O)c1ccc2c(c1)CCC(=O)N2` (stereo not drawn), -4.66%.
With `CNC(=S)N(Cc1ccco1)Cc1cc2cc(OC)ccc2[nH]c1=O`, the inhibition is -3.07%.
The figure for `CCCCCCNC(=O)N1C/C=C\C(c2ccc(OC)cc2)N(Cc2ccc(F)cc2)C(=O)C1` (stereo not drawn) is -0.25%; for `C[n+]1c2n(c3ccccc31)N=C(c1ccccc1)CS2` it is -4.82% and 0%.
To `C[n+]1c2n(c3ccccc31)N=C(c1ccc(-c3ccccc3)cc1)CS2` belongs 5.47%; to `O=C(N/N=C/c1ccc2c(c1)OCO2)c1ccc(COc2cccc3cccnc23)cc1`, 0.48%.
The figure for `COCC(=O)NNC(=S)Nc1cccc(C)c1C` is 9.36%; for `COC(=O)c1ccc(C(=O)OC)c(NC(=S)N2CCOCC2)c1` it is 5.12%.
For `CCN(CC)C(=O)CSc1nnc2nnc3cc(OC)ccc3n12`, the inhibition is 44%.
To `CCN(CC)C(=O)CSc1nnc2nnc3cc(C)ccc3n12` belongs 65.9%; to `CCOc1ccc(-c2onc(C(F)(F)F)c2-c2cscn2)c(O)c1`, 6.75%; to `COc1cc(/C=C/C(=O)O)cc(S(=O)(=O)Nc2ccccc2Oc2ccccc2)c1OC`, -0.26%.
The figure for `CSc1sc(C(=O)N2CCCCC2)c(-c2cccs2)c1C#N` is -3.75%; for `Cn1c2c(c(=O)n(C)c1=O)C(C(F)(F)F)(C(F)(F)F)N=C(c1ccccc1Cl)N2` it is -9.88%.
The figure for `COc1ccc(C2=NC(C(F)(F)F)(C(F)(F)F)c3c(n(C)c(=O)n(C)c3=O)N2)cc1` is -0.04%; for `CCOC(=O)c1c(CN2CCC(C)CC2)n(C)c2cc(Br)c(OC)cc12` it is 11.6%.
Turning to `COc1ccccc1NS(=O)(=O)c1cc(C)ccc1C`, the inhibition was -7.48%.
To `CC(NC(=O)c1ccccc1F)c1nnc(SCc2nc3ccccc3c(=O)[nH]2)n1C` (stereo not drawn) belongs -3.02%.
To `CNc1ncnc2sc(-c3ccccc3)cc12` belongs -0.065%.
The figure for `Cc1sc2nc(Cc3ccccc3)[nH]c(=O)c2c1-c1ccccc1` is -4.69%; for `O=c1[nH]cnc2sc(-c3ccccc3)cc12` it is 40%.
As for `Cc1c(-c2ccccc2)sc2nc[nH]c(=S)c12`, the inhibition was 89.6%.
To `c1ccc2c(c1)NC1(CCCCCC1)n1c-2nc2ccccc21` belongs -3.46%; to `COc1ccc(CCn2c(-c3ccc(Cl)cc3)n[nH]c2=S)cc1OC`, 1.97%; to `COc1ccc(C(=O)NCCc2nnc3ccc(SCC(=O)Nc4cc(C)on4)nn23)cc1`, 14.5%.
To `COc1ccc(C(CC(=O)Nc2nccs2)n2cccc2)cc1` (stereo not drawn) belongs -4.49%; to `O=[N+]([O-])c1ccc(-n2nnnc2-c2ccccc2)cc1`, 1.98%; to `CCOC(=O)c1nnn(-c2ccc([N+](=O)[O-])cc2[N+](=O)[O-])c1C`, -6.3%.
The figure for `Cc1ccc(-c2csc3nc(C)n(N)c(=O)c23)cc1` is 3.11%; for `COc1ccc(C(=O)COC(=O)CNC(=O)C2CCCCC2)c(OC)c1` it is -2.99%.
With `COc1ccc(O)c(C(=O)CC(=O)c2ccccc2)c1`, the inhibition was 0.06%.
To `COc1ccc(O)c(C(=O)CC(=O)c2ccc(F)cc2)c1` belongs -1.1%; to `COc1ccccc1CCNC(=O)Cc1cccs1`, 4.99%.
`Cc1cccc(N(CC(N)=O)S(C)(=O)=O)c1C`: the inhibition was 9.11%.
For the molecule `Cc1ccc2nc(NC(=O)C(NS(=O)(=O)c3cccc4nsnc34)C(C)C)sc2c1` (stereo not drawn), the inhibition was 11.5%.
To `COc1ccc(NC(=S)NCc2ccco2)c(OC)c1` belongs -0.51%; to `CCOc1ccc(CCNC(=O)CSc2cc(=O)n(C)c3cc(Cl)ccc23)cc1OCC`, -8.35%.
To `CCOc1ccc(N/C(C)=C/C(=O)c2ccc3c(c2)OCCO3)cc1` belongs 77.8%.
With `COc1ccc(C(=O)/C=C(\C)Nc2ccc3c(c2)OCO3)cc1`, the inhibition is 53.2%.
The figure for `CC(=O)Nc1ccc(N/C=C/C(=O)c2ccc(C)o2)cc1` is 7.24%; for `COC(=O)c1ccc(N/C=C\C(=O)c2ccc3c(c2)OCO3)cc1` it is 17.8%; for `COc1ccc(N/C=C\C(=O)c2ccc3c(c2)OCO3)cc1` it is 77.1%.
Take `COc1ccc(OC)c(N/C(C)=C/C(=O)c2ccc(C)o2)c1`: the inhibition was -3.01%.
In the case of `COCCN(CCOC)C(=O)C1CCCN(S(=O)(=O)c2ccc(NC(=O)OC)cc2)C1` (stereo not drawn), the inhibition is -2.59%.
To `COc1cccc(Oc2coc3cc(OC(=O)N4CCOCC4)ccc3c2=O)c1` belongs -2.14%; to `CN(C)CCCN(C(=O)c1ccc(S(=O)(=O)N(C)C)cc1)c1nc2cc3c(cc2s1)OCO3`, -1.53%; to `CCOC(=O)c1ccccc1NC(=O)Cn1cnc2c(nnn2-c2ccc(C)cc2)c1=O`, 1.13%.
To `O=[N+]([O-])c1ccc(N2CCN(S(=O)(=O)c3ccccc3)CC2)cc1NCc1ccco1` belongs -1.65%; to `O=S(=O)(NCc1ccccc1)c1ccc(S(=O)(=O)N(Cc2ccccn2)C2CCCC2)cc1`, -1.41%.
The figure for `O=C1CC(/C=C/c2ccccc2)=Nc2ccccc2N1` is 2.15%.
`O=C1CC(/C=C/c2ccncc2)=Nc2ccccc2N1`: the inhibition was -0.28%.
Consider `CCOc1cccc(-c2cc(-c3n[nH]c(=S)n3CC)c3ccccc3n2)c1`, for which the inhibition is 14.2%.
Regarding `COc1ccc(CNC(=O)COC(=O)C2CCN(S(=O)(=O)c3ccccc3C(F)(F)F)CC2)cc1`, the inhibition is 1.6%.
The figure for `CC1C(c2ccccc2)C(C#N)(C#N)C2(C#N)C(=O)NC1(N)C2C` (stereo not drawn) is -0.87%; for `O=[N+]([O-])c1ccc(CSc2nc3ccccc3o2)cc1` it is -1.9%; for `O=[N+]([O-])c1ccc(Sc2cccc3cccnc23)cc1` it is 30.8%.
To `O=[N+]([O-])c1ccc(Cl)cc1Sc1nc2ccccc2o1` belongs -9.56%; to `O=[N+]([O-])c1cc(Cl)ccc1Sc1cccc2cccnc12`, 28.5%.
To `O=C(c1ccc(Cl)c(S(=O)(=O)N2CCCC2)c1)N1CCN(c2ccc(F)cc2)CC1` belongs 3.62%; to `COc1ccc(NC(=O)CSc2nc(NS(=O)(=O)c3ccccc3)cc(=O)[nH]2)cc1`, 3.87%; to `CC(Sc1ccccc1)C(=O)Nc1ccccc1C(=O)N1CCOCC1` (stereo not drawn), -11.3%.
On to `CC(C)(C)c1cc(-c2ccccc2)no1`, for which the inhibition is 10.7%.
To `COc1ccccc1C(=O)Nc1ccc(N2CCN(Cc3ccccc3)CC2)cc1` belongs 40.9%; to `COc1ccc(C(=O)Nc2ccc(N3CCN(Cc4ccccc4)CC3)cc2)cc1`, 4.64%.
In the case of `O=C(NNc1ccc(-c2csnn2)cc1)c1cc(Cl)cc(Cl)c1`, the inhibition is 27.1%.
In the case of `CCCCC1=CC2=C(c3ccco3)C(=O)C(C)(OC(=O)c3ccc(OC)cc3)C(=O)C2=CN1CCCOC(C)C` (stereo not drawn), the inhibition is -5.76%.
The figure for `CC(=O)OC(C(=O)N1CCOCC1)c1c(F)cccc1F` (stereo not drawn) is -0.03%; for `O=C(CNC(=O)c1ccc(-c2ccccc2)cc1)OCc1ccc(Br)cc1` it is 6.21%.
The figure for `Cc1ccc(C(=O)N/C(=C\c2ccccc2)C(=O)OCc2ccccc2)cc1` is 12.7%; for `O=C(CCCNC(=O)/C(=C\c1ccc(F)cc1)NC(=O)c1ccccc1)OCc1ccccc1` it is 1.82%.
`O=C(CCCNC(=O)/C(=C/c1ccc(Br)cc1)NC(=O)c1ccccc1)OCc1ccccc1`: the inhibition is 1.44%.
To `COc1ccc(-c2cn3cc(C(F)(F)F)cc(Cl)c3n2)cc1` belongs 65.8%.
The figure for `CCCc1cc(C(N)=O)c(NC(C)=O)s1` is 2.59%; for `O=C(c1cc(-c2ccccc2)on1)N1CCc2ccccc2C1` it is -6.16%; for `CCOc1ccc(C2c3c(oc4cc(C)c(C)cc4c3=O)C(=O)N2CCCN2CCOCC2)cc1` (stereo not drawn) it is -8.64%.
For the molecule `CCOC(=O)C1CCN(Cc2nnnn2CCc2ccccc2)CC1`, the inhibition is -3.91%.
Turning to `Nc1nc2nccc(-c3ccco3)n2n1`, the inhibition was -5.94%.
To `CC(C)OC(=O)C(C)Nc1n[nH]c(=S)[nH]c1=O` (stereo not drawn) belongs -1.15%.
The figure for `COc1ccc(OC)c(-n2c(-c3ccc(S(C)(=O)=O)cc3)cc(C=O)c2C)c1` is -4.11%; for `c1ccc(-c2oc3ncnc(NCCCN4CCOCC4)c3c2-c2ccccc2)cc1` it is -8.09%; for `c1cncc(-c2nc(NCCCn3ccnc3)c3ccccc3n2)c1` it is 1.38%.
Regarding `Cc1nc(NCCCn2ccnc2)c2oc3ccccc3c2n1`, the inhibition was 7.2%.
With `CCc1nc(NCCCn2ccnc2)c2oc3ccccc3c2n1`, the inhibition is -11.5%.
As to `Cc1nc(NCCCn2ccnc2)c2ccccc2n1`, the inhibition is -2.03%.
The figure for `c1ccc(-c2c(-c3ccccc3)n(Cc3ccco3)c3ncnc(NCCCn4ccnc4)c23)cc1` is 25.2%.
To `CCOC(=O)c1cnn(CCOC(=O)c2cccs2)c1NC(=O)c1cccs1` belongs 7.28%; to `COC(=O)c1ccc(CSc2nnc(Nc3ccc(C)cc3)s2)o1`, -4.05%.
As to `Cc1c(Br)c([N+](=O)[O-])nn1CC(=O)c1ccccc1`, the inhibition was 0.16%.
